Screening results deposited in PubChem by several laboratories.
PTK2B oligo ant = antagonists of human Pyk2 oligomerization | Q14289 | Q293 cells, Pyk2 FERM NanoBiT luminescence; hits give low values | 0.83% of 99,000 active | z-score (the deposit names both 25 µM and 10 µM);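 active = Z-score of -3 or lower, scaled per plate to the spread of control and sample wells; inactive = z-score above -3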;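 also: negative z-score means lost luminescence so less FERM oligomerization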
NFkB transloc inh = blocks IL-1B driven NFkB nuclear translocation in HUVEC cells; HUVEC IL-1B NFkB p65 nuclear translocation imaging; inhibition, % at 2 µM; 0.43% of 94,000 active; AID 796;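 active = inhibition above about 30% together with a positive call from visual inspection of the well image, limit read from the data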;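 also: nuclear over cytoplasmic p65 intensity ratio measured by imaging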
Plk1 PBD FP = Plk1 (human) PBD binding inhibition. P53350. Plk1 PBD phosphopeptide binding, fluorescence polarization. inhibition, %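 (tested at about 20 µM)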. 0.13% of 97,000 active; in the data active = inhibition above about 34%, passing the limit was not always enough
Target sequence (P53350 whole entry, looked up): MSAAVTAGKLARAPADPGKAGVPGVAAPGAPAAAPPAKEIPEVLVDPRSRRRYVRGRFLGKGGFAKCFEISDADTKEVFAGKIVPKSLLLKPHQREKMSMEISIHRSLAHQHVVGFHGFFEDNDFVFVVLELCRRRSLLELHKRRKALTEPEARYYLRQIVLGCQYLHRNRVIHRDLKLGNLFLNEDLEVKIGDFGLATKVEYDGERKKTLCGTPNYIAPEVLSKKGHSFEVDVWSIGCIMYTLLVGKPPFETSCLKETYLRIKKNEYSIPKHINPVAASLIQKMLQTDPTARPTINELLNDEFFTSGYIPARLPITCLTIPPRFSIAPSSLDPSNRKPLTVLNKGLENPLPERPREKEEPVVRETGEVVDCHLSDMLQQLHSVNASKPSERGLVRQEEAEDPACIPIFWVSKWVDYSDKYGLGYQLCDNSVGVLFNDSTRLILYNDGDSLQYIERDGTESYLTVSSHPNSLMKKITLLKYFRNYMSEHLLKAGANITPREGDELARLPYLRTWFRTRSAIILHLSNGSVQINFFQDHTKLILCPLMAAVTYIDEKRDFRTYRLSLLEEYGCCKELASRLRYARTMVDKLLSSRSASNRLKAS
PLK1 kinase inh = PLK1 (human) kinase inhibition; P53350; recombinant PLK1 kinase, TR-FRET peptide phosphorylation; inhibition, % at 10 µM; 0.53% of 97,000 active; AID 619;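 active = inhibition of 50% or more in the single-concentration screen; inactive = inhibition below 50%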
HUVEC tox IL1B = HUVEC cytotoxicity counter-screen, IL-1B stimulated; AID 845; cell count reduction, % at 2 µM; HUVEC cell count loss, Hoechst imaging; 0.41% of 94,000 active;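 active = cell count reduction more than 3 SD above the screen-wide mean, cut at about 70% in these data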
NFkB transloc pot = enhances IL-1B driven NFkB nuclear translocation | HUVEC IL-1B NFkB p65 nuclear translocation imaging | AID 819 | 0.3% of 94,000 active | activation, % at 2 µM;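 active = activation above 40%, about the mean plus 3 SD, also judged a hit on visual image review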;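 also: percent activation is computed from the nuclear over cytoplasmic p65 intensity ratio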
Of the large screens only hits and unclear results are named; the others gave an inactive call. Compounds with a hit are over-represented: about 2.2% of the library has one in this group of screens.

Cc1c(Cl)c(-c2n[nH]c(=S)n2CC(C)C)nn1C	none (no result: NFkB transloc inh, Plk1 PBD FP, PLK1 kinase inh, HUVEC tox IL1B, NFkB transloc pot)
COc1cc2c(cc1OC)C1(Nc3c-2c(C)nn3-c2ccccc2)C(=O)Nc2ccccc21 (configuration not stated)	none
Cc1onc(-c2ccccc2)c1C(=O)Nc1nc2c(s1)C(=O)CC(C)(C)C2	PTK2B oligo ant -3.8
CCN(CC)C(=O)Cn1cnc2sc(C(=O)Nc3cc(OC)c(OC)c(OC)c3)c(C)c2c1=O	NFkB transloc pot 42.1
CCOC(=O)C1=C(Cc2ccc(F)cc2)C(=O)c2ccccc2C1=O	NFkB transloc pot 59
O=C(CCc1nc2ccccc2[nH]1)Nc1ccc2c(c1)OCO2	NFkB transloc inh 44
CCN(CC)C(=O)c1cnn(-c2ccccc2)c1NC(=O)c1ccccc1F	none
COc1ccc(-c2ncccc2OC(=O)C23CC4CC(CC(C4)C2)C3)cc1OC	none (no result: NFkB transloc inh, Plk1 PBD FP, PLK1 kinase inh, HUVEC tox IL1B, NFkB transloc pot)
Cc1c(Cl)c(-c2n[nH]c(=S)n2-c2ccc(F)cc2)nn1C	NFkB transloc inh 36
CCc1ccccc1N1C(=O)c2cccc3c(N4CCOCC4)c([N+](=O)[O-])cc(c23)C1=O	PTK2B oligo ant -3
C=CCNC(=O)C1CC(=O)N(c2ccc(C)cc2)C1 (configuration not stated)	PLK1 kinase inh 59 (no result: PTK2B oligo ant, NFkB transloc inh, HUVEC tox IL1B, NFkB transloc pot)
CCN(CC)C(=O)CSc1nc2cc3c(cc2c(=O)n1Cc1ccc2c(c1)OCO2)OCO3	PTK2B oligo ant -3.1 (no result: NFkB transloc inh, Plk1 PBD FP, PLK1 kinase inh, HUVEC tox IL1B, NFkB transloc pot)
CCC(C)(C)n1nnnc1C(c1cc(OC)ccc1OC)N1CCC(C(N)=O)CC1 (configuration not stated)	none
CCC(C)NS(=O)(=O)c1ccc(OCC(=O)N2CCC(C)CC2)cc1 (configuration not stated)	none
COC(=O)Nc1ccc(S(=O)(=O)N2c3ccccc3CCC2C)cc1 (configuration not stated)	PTK2B oligo ant -3.2 (no result: NFkB transloc inh, Plk1 PBD FP, PLK1 kinase inh, HUVEC tox IL1B, NFkB transloc pot)
Cc1cccc(/C=C2\CS/C(=C\c3cccc(C)c3)C2=O)c1	NFkB transloc inh 54.3
O=C1C2CCCN2C(c2ccccc2F)N1c1ccc(Cl)cc1 (configuration not stated)	none
CCN(c1ccc(C)c(C)c1)S(=O)(=O)c1ccc2c(c1)CCN2C(=O)CCC(=O)O	NFkB transloc pot 53.7
C=CCSc1nnc2c(n1)OC(c1ccccn1)N(C(C)=O)c1ccccc1-2 (configuration not stated)	none
COC(=O)c1ccc2c(=O)n(CCCCCC(=O)NCc3ccccc3)c(=O)[nH]c2c1	none
CCc1nnc(NC(=O)CSc2nnc(-c3cc4ccccc4cc3O)n2CC)s1	PTK2B oligo ant -3.04 (no result: NFkB transloc inh, Plk1 PBD FP, PLK1 kinase inh, HUVEC tox IL1B, NFkB transloc pot)
O=C(CCc1nc2ccccc2[nH]1)Nc1ccc(F)cc1	none
CCC(C)NC(=O)c1ccc(CS(=O)(=O)Cc2ccc(Cl)cc2)o1 (configuration not stated)	none
CCC(C)N1CCN(C(=O)c2cccs2)CC1 (configuration not stated)	none
O=C(Nc1cccc(Cl)c1)c1cnn2cccnc12	PLK1 kinase inh 59.5
CCCCCCCCCCSc1n[nH]c(NC(C)=O)n1	none
CCCC(=O)NC(c1ccc(OC)c(OC)c1)c1c(O)ccc2ccccc12 (configuration not stated)	none
COc1cc2[nH]c3c(N4CCN(c5ccc(Cl)cc5)CC4)ncnc3c2cc1OC	PTK2B oligo ant -3.2
O=C1c2ccccc2C(O)(c2ncc[nH]2)N1CCc1ccccc1 (configuration not stated)	none
Cn1c(COc2ccc3ccccc3c2)nnc1SCC(N)=O	none
Cc1ccc2cccc(S(=O)(=O)N3CCN(c4cccc(Cl)c4)CC3)c2n1	PTK2B oligo ant -3.1
CCN(CC)S(=O)(=O)c1ccc(C)c(C)c1	none
CNC(=O)CCCc1nc(-c2ccccc2Cl)no1	NFkB transloc pot 65
O=C(OCc1ccc(F)cc1)c1ccc2c(c1)-c1ccccc1C2=O	none
CCCC(=O)c1ccc2c(c1)OCCO2	none
COc1ccccc1-c1nnc2sc(-c3ccc(N(C)C)cc3)nn12	PTK2B oligo ant -3.39 (no result: NFkB transloc inh, Plk1 PBD FP, PLK1 kinase inh, HUVEC tox IL1B, NFkB transloc pot)
O=c1[nH]c2ccc(Cl)cc2c(-c2ccccc2)c1CN1CCOCC1	NFkB transloc pot 113
CCN(CC)S(=O)(=O)c1ccc2c(c1)C(=NO)c1cc(S(=O)(=O)N(CC)CC)ccc1-2	PTK2B oligo ant -3
O=C(NCC(F)(F)F)Nc1cccnc1	NFkB transloc inh 77.3, HUVEC tox IL1B 89.8
